# According to the supplement of paper PMC7411054:
# Counter-ions that a name gives are not always drawn.
# How the values were obtained:
# Details in all cases: treatment time: 24 h
# [1] = test system: HepG2-GM130-SQSTM1; experiment: lowest phenotypically active concentration; higher = less potent
# Method in brief: (§1)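 Cells from fifteen gene-edited reporter lines (A549, HepG2 and WPMY1) were treated for 24 h at 0.3, 1, 3 or 9 µM and imaged live, four wells per condition. Features were normalised per well to solvent control wells. A condition deviated if ≥3 of 4 wells passed the 95th percentile of control Euclidean distances and was reproducible if its median replicate Pearson correlation beat the 95th percentile of non-replicates; phenotypic activity needed both.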
# [2] = test system: HepG2-TP53BP1-CLTA; experiment: as above
# Method in brief: as §1
# [3] = test system: WPMY1-ACTB-RAB5A; experiment: as above
# Method in brief: as §1
# [4] = test system: WPMY1-TP53BP1-CLTA; experiment: as above
# Method in brief: as §1
# [5] = test system: A549-CANX-COX4; experiment: phenotypically active (imaging signature differs from DMSO and reproducible) at any of 0.3-9 uM (binary (1 = active, 0 = inactive)); higher = active
# Method in brief: as §1
# [6] = test system: A549-TP53BP1-CLTA; experiment: as above
# Method in brief: as §1
# [7] = test system: HepG2-ACTB-RAB5A; experiment: as above
# Method in brief: as §1
# [8] = test system: HepG2-CANX-COX4; experiment: as above
# Method in brief: as §1
# [9] = test system: HepG2-GM130-SQSTM1; experiment: as above
# Method in brief: as §1
# [10] = test system: HepG2-TP53BP1-CLTA; experiment: as above
# Method in brief: as §1
# [11] = test system: HepG2-TUBA1B-RELA; experiment: as above
# Method in brief: as §1
# [12] = test system: WPMY1-ACTB-RAB5A; experiment: as above
# Method in brief: as §1
# [13] = test system: WPMY1-CANX-COX4; experiment: as above
# Method in brief: as §1
# [14] = test system: WPMY1-GM130-SQSTM1; experiment: as above
# Method in brief: as §1
# [15] = test system: WPMY1-TP53BP1-CLTA; experiment: as above
# Method in brief: as §1
# [16] = test system: WPMY1-TUBA1B-RELA; experiment: as above
# Method in brief: as §1
# [17] = test system: WPMY1-GM130-SQSTM1; experiment: lowest phenotypically active concentration; higher = less potent
# Method in brief: as §1
SMILES,lowest phenotypically active concentration [1] [µM],lowest phenotypically active concentration [2] [µM],lowest phenotypically active concentration [3] [µM],lowest phenotypically active concentration [4] [µM],phenotypically active [5],phenotypically active [6],phenotypically active [7],phenotypically active [8],phenotypically active [9],phenotypically active [10],phenotypically active [11],phenotypically active [12],phenotypically active [13],phenotypically active [14],phenotypically active [15],phenotypically active [16],lowest phenotypically active concentration [17] [µM]
COc1cc2ncn(-c3cc(OCc4ccccc4C(F)(F)F)c(C(N)=O)s3)c2cc1OC,≤ 0.3,≤ 0.3,≤ 0.3,1,1 (active),1 (active),1 (active),1 (active),1 (active),1 (active),1 (active),1 (active),1 (active),0 (inactive),1 (active),1 (active),
COc1ccc2c(Oc3ccc(NC(=O)c4c(C)n(CC(C)(C)O)n(-c5ccccc5)c4=O)nc3)ccnc2c1,9,9,,,0 (inactive),0 (inactive),0 (inactive),1 (active),1 (active),1 (active),1 (active),0 (inactive),0 (inactive),0 (inactive),0 (inactive),0 (inactive),
Cc1ccc(S(=O)(=O)/C=C/C#N)cc1,,,,,0 (inactive),0 (inactive),0 (inactive),0 (inactive),0 (inactive),0 (inactive),0 (inactive),0 (inactive),1 (active),1 (active),0 (inactive),0 (inactive),9
NCCNS(=O)(=O)c1cccc2cnccc12 [H-9 dihydrochloride],,,9,,0 (inactive),0 (inactive),0 (inactive),0 (inactive),0 (inactive),0 (inactive),0 (inactive),1 (active),0 (inactive),0 (inactive),0 (inactive),0 (inactive),
CCN1CCN(c2cc(-c3ccc(F)cc3)c3c(n2)CCCCCC3)CC1 [blonanserin],9,3,9,9,0 (inactive),1 (active),1 (active),1 (active),1 (active),1 (active),1 (active),1 (active),0 (inactive),0 (inactive),1 (active),1 (active),
CC(C)CCN1c2nc(Nc3cc(F)c(O)c(F)c3)ncc2N(C)C(=O)C1C (stereo unspecified),1,3,3,≤ 0.3,0 (inactive),1 (active),1 (active),1 (active),1 (active),1 (active),1 (active),1 (active),1 (active),1 (active),1 (active),1 (active),≤ 0.3
CN1CCN(C2=Nc3cc(Cl)ccc3Nc3ccccc32)CC1 [clozapine],,,,,0 (inactive),0 (inactive),0 (inactive),0 (inactive),0 (inactive),0 (inactive),0 (inactive),0 (inactive),0 (inactive),1 (active),0 (inactive),0 (inactive),9
CC1(C)NC(=O)N(c2ccc([N+](=O)[O-])c(C(F)(F)F)c2)C1=O [nilutamide],,,,,0 (inactive),0 (inactive),0 (inactive),0 (inactive),0 (inactive),0 (inactive),0 (inactive),0 (inactive),0 (inactive),0 (inactive),0 (inactive),0 (inactive),
Cc1cc(C(C)(C)C)c(O)c(C)c1CC1=NCCN1 [oxymetazoline],,,,,0 (inactive),0 (inactive),0 (inactive),0 (inactive),0 (inactive),0 (inactive),0 (inactive),0 (inactive),0 (inactive),1 (active),0 (inactive),0 (inactive),3
Cc1c2oc3c(C)ccc(C(=O)NC4C(=O)NC(C(C)C)C(=O)N5CCCC5C(=O)N(C)CC(=O)N(C)C(C(C)C)C(=O)OC4C)c3nc-2c(C(=O)NC2C(=O)NC(C(C)C)C(=O)N3CCCC3C(=O)N(C)CC(=O)N(C)C(C(C)C)C(=O)OC2C)c(N)c1=O (stereo unspecified) [Actinomycin D],≤ 0.3,≤ 0.3,≤ 0.3,≤ 0.3,1 (active),1 (active),1 (active),1 (active),1 (active),1 (active),1 (active),1 (active),1 (active),1 (active),1 (active),1 (active),≤ 0.3
CCN1CCN(c2ccc(Nc3cc(N(C)C(=O)Nc4c(Cl)c(OC)cc(OC)c4Cl)ncn3)cc2)CC1,,,9,,0 (inactive),0 (inactive),0 (inactive),0 (inactive),0 (inactive),0 (inactive),0 (inactive),1 (active),0 (inactive),1 (active),0 (inactive),0 (inactive),9
O=c1[nH]cc(F)c(=O)[nH]1 [5-Fluorouracil],3,3,,9,1 (active),1 (active),1 (active),1 (active),1 (active),1 (active),1 (active),0 (inactive),0 (inactive),0 (inactive),1 (active),0 (inactive),
Cc1ccccc1N1C(=O)c2cc(S(N)(=O)=O)c(Cl)cc2NC1C (stereo unspecified) [metolazone],,,,,0 (inactive),0 (inactive),0 (inactive),0 (inactive),0 (inactive),0 (inactive),0 (inactive),0 (inactive),0 (inactive),0 (inactive),0 (inactive),0 (inactive),
COc1cc2c(NC3CCN(C(C)C)CC3)nc(C3CCCCC3)nc2cc1OCCCN1CCCC1,1,1,1,1,1 (active),1 (active),1 (active),1 (active),1 (active),1 (active),1 (active),1 (active),1 (active),1 (active),1 (active),1 (active),≤ 0.3
O=c1cc(-c2cccc3c2Sc2ccccc2S3)oc(N2CCOCC2)c1,9,9,3,3,0 (inactive),0 (inactive),1 (active),1 (active),1 (active),1 (active),1 (active),1 (active),1 (active),1 (active),1 (active),0 (inactive),9
Oc1ccc(Nc2nc(-c3ccc(Cl)cc3)cs2)cc1,9,,3,9,1 (active),1 (active),0 (inactive),1 (active),1 (active),0 (inactive),0 (inactive),1 (active),1 (active),1 (active),1 (active),1 (active),3
CC[C@H](C)[C@H](NC(=O)OCc1ccccc1)C(=O)N[C@@H](CCC(=O)OC(C)(C)C)C(=O)N[C@@H](C)C(=O)N[C@H](C=O)CC(C)C,≤ 0.3,≤ 0.3,≤ 0.3,≤ 0.3,1 (active),1 (active),1 (active),1 (active),1 (active),1 (active),1 (active),1 (active),1 (active),1 (active),1 (active),1 (active),≤ 0.3
CCOc1cc(N2CCC(O)CC2)ccc1Nc1ncc2c(n1)N(C)c1ccccc1C(=O)N2C,3,9,3,3,1 (active),1 (active),1 (active),1 (active),1 (active),1 (active),1 (active),1 (active),1 (active),1 (active),1 (active),1 (active),3
C[C@H]1O[C@H](O[C@H]2[C@H](O)[C@@H](O)[C@@H](O[C@H]3[C@H](O)[C@@H](O)[C@H](O)O[C@@H]3CO)O[C@@H]2CO)[C@H](O)[C@@H](O)[C@@H]1N[C@H]1C=C(CO)[C@@H](O)[C@H](O)[C@H]1O [Acarbose],,,,,0 (inactive),0 (inactive),0 (inactive),0 (inactive),0 (inactive),0 (inactive),0 (inactive),0 (inactive),0 (inactive),0 (inactive),0 (inactive),0 (inactive),
CCN1CCN(C(c2cccnc2)c2cc(Cl)c3cccnc3c2O)CC1 (stereo unspecified),9,9,9,9,1 (active),1 (active),1 (active),1 (active),1 (active),1 (active),1 (active),1 (active),1 (active),0 (inactive),1 (active),0 (inactive),
COc1cc2nccc(Oc3ccc(NC(=O)NC4CC4)c(Cl)c3)c2cc1C(N)=O [lenvatinib],,,1,,0 (inactive),0 (inactive),0 (inactive),0 (inactive),0 (inactive),0 (inactive),0 (inactive),1 (active),0 (inactive),0 (inactive),0 (inactive),0 (inactive),
O=c1cc(-c2ccc(O)cc2)oc2c(C3O[C@H](CO)[C@@H](O)[C@H](O)[C@H]3O)c(O)cc(O)c12 (stereo partly specified) [Vitexin],,,,,0 (inactive),0 (inactive),0 (inactive),0 (inactive),0 (inactive),0 (inactive),0 (inactive),0 (inactive),0 (inactive),0 (inactive),0 (inactive),0 (inactive),
Nc1nc2ccc(OC(F)(F)F)cc2s1 [riluzole],,,,,0 (inactive),0 (inactive),0 (inactive),0 (inactive),0 (inactive),0 (inactive),0 (inactive),0 (inactive),0 (inactive),0 (inactive),0 (inactive),0 (inactive),
CCN(CC)CCCC(C)Nc1ccnc2cc(Cl)ccc12 (stereo unspecified) [chloroquine],3,9,3,9,0 (inactive),1 (active),1 (active),1 (active),1 (active),1 (active),1 (active),1 (active),1 (active),1 (active),1 (active),1 (active),3
